This assay relates to DRIVER-selected RNA biosensor (aptazyme) pool. Briefly: maximum fold change of ribozyme cleavage across biosensor pool versus no-compound control; higher = stronger biosensor response (ligand inhibits cleavage). Conditions: 10 µM. In a few lines: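 Fold change of cleavage, the ratio of cleaved:uncleaved read fractions versus a no-compound condition corrected with reference sequences, is given as the maximum over all biosensors. It was measured by CleaveSeq on a pool of 1,730 array-resynthesized ribozyme biosensors transcribed by T7 with 9 mM rNTPs for 15–30 min at 37°C in the presence of one compound at 10 µM final, added from a 10x DMSO stock. After reverse transcription at 50°C, cleaved and uncleaved products were PCR-barcoded and counted by Illumina sequencing.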
Compound `Cc1c(C(=O)NC2CCCCCC2)sc2ncnc(N3CCCCC3C)c12` (centres undefined) registered a maximum fold change of 2.58.

Consider `O=C(NCCCc1ccccc1)C1CCN(c2nnc(N3CCCC3=O)s2)CC1`, for which the maximum fold change was 3.05.

Compound `CCOC(=O)c1cnc2c(OC)cccc2c1NCC1COc2ccccc2O1` (centres undefined) gave a maximum fold change of 7.13.

On to `CCOC(=O)c1cnc(SC)nc1N`, for which the maximum fold change stood at 3.4.

Compound `O=C1C2CC=C(Cl)CC2C(=O)N1CCO` (centres undefined) showed a maximum fold change of 3.4.

For `O=C(c1cc(-c2ccccc2)n[nH]1)N1CCn2c1nc1ccccc12`, the maximum fold change was 5.17.

Compound `N#C/C(=Cc1c(Oc2ccccc2)nc2n(c1=O)cccc2)/c1nc2c(s1)cccc2` had a maximum fold change of 21.

Compound `Cc1c(C(=O)N2CCN(C)CC2)sc2ncnc(N3CCN(c4ccccn4)CC3)c12` came in with a maximum fold change of 2.67.

For `O=C(c1cc(-c2ccccc2)n[nH]1)N1CCc2ccccc2C1`, the maximum fold change is 4.06.

In turn, `Cc1ccn2c(=O)c(C(=O)Nc3cccnc3)cnc2c1` displayed a maximum fold change of 10.8.

Consider `COc1ccc(S(=O)Cc2ccc(C(=O)NC3CC3)o2)cc1` (centres undefined), for which the maximum fold change stood at 2.4.

`Cc1ccc(S(=O)(=O)NC(CC(=O)O)c2cccs2)cc1` (centres undefined) had a maximum fold change of 2.72.

`O=C1Nc2cc(C(=O)N3CCN(c4ccco4)CC3)ccc2N/C1=C\C(=O)c1ccc(Cl)cc1` gave a maximum fold change of 5.38.

In the case of `COc1cc(CNc2ncc(-c3ccccc3)n2C)cc(OC)c1OC`, the maximum fold change stood at 1.75.

With `CCO/C=N/c1oc(C)c(C)c1C#N`, the maximum fold change was 3.22.

For the compound `C=CC[n+]1c(/C=C2\C=CC=CN2C)sc2ccccc21`, the maximum fold change is 13.8.

`CCOc1cc2c(cc1OCC)C1C(C(=O)NCc3cccnc3)c3ccccc3C(=O)N1CC2` (centres undefined) displayed a maximum fold change of 4.02.

Regarding `Cc1nn2c(-c3ccco3)nnc2c2ccccc12`, the maximum fold change was found to be 8.73.

For the compound `CCc1ccc(C2c3c(-c4ccccc4O)n[nH]c3C(=O)N2CC2CCCO2)cc1` (centres undefined), the maximum fold change came out at 1.83.

Source of the values: the supplement of paper PMC9477273.
